How the values were obtained:
Test in all cases: log2 ratio of Biotin-Ahx-Ub-VS probe labelling (fragment/DMSO); higher = less target engagement (more negative = stronger competition), active = hit call of the paper (q ≤ 0.05, log2 ratio ≤ -1)
Conditions in all cases: compound concentration: 200 uM; treatment time: 3 h
[1] = target: T1, ALG13 (UniProt Q9NP73)
T1 sequence (whole entry): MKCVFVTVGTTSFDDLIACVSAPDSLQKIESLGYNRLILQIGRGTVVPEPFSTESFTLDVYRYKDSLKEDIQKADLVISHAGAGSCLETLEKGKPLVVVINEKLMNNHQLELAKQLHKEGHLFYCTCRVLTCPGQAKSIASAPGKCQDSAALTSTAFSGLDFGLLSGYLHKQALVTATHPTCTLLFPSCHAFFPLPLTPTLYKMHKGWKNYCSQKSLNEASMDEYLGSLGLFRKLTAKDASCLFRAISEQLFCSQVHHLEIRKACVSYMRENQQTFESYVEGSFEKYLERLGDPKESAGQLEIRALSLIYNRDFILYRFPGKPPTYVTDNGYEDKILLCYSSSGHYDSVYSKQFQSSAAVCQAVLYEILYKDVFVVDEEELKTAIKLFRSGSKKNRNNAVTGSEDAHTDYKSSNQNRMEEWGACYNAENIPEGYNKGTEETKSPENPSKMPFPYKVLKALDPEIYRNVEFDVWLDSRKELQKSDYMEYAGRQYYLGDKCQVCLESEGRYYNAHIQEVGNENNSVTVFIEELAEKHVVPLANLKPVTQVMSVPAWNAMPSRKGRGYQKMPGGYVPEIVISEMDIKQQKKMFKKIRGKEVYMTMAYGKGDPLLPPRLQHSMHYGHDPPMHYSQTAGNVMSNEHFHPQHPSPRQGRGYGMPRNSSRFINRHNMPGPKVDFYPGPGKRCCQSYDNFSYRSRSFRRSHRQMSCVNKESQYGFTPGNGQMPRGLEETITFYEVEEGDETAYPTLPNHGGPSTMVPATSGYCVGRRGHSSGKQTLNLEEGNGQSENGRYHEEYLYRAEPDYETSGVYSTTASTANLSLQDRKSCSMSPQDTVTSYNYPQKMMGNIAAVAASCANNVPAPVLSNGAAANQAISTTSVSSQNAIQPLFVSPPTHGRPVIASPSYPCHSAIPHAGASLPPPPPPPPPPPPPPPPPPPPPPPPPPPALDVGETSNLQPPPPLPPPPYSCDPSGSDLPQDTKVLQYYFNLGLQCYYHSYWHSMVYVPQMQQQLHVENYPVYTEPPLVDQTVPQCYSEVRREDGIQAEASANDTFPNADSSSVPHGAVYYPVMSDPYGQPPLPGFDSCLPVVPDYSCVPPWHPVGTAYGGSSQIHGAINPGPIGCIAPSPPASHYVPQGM
Procedure, shortened: (§1)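 Fragment (200 µM) or vehicle was incubated for 3 h with triplicate HEK293T lysate samples of 495 µg, which were then treated with Biotin-Ahx-Ub-VS at 0.5 µM final for 1 h. Labelled DUBs were enriched on NeutrAvidin, digested with LysC and trypsin, and analysed by diaPASEF LC-MS/MS. Values are average log2 fragment/vehicle ratios from an unpaired t-test on global-median-normalised Spectronaut label-free quantities, using proteins with ≥2 unique peptides.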

[2] = target: ATXN3 (UniProt P54252)
Procedure, shortened: as §1

[3] = target: T2, BAP1 (UniProt Q92560)
T2 sequence (whole entry): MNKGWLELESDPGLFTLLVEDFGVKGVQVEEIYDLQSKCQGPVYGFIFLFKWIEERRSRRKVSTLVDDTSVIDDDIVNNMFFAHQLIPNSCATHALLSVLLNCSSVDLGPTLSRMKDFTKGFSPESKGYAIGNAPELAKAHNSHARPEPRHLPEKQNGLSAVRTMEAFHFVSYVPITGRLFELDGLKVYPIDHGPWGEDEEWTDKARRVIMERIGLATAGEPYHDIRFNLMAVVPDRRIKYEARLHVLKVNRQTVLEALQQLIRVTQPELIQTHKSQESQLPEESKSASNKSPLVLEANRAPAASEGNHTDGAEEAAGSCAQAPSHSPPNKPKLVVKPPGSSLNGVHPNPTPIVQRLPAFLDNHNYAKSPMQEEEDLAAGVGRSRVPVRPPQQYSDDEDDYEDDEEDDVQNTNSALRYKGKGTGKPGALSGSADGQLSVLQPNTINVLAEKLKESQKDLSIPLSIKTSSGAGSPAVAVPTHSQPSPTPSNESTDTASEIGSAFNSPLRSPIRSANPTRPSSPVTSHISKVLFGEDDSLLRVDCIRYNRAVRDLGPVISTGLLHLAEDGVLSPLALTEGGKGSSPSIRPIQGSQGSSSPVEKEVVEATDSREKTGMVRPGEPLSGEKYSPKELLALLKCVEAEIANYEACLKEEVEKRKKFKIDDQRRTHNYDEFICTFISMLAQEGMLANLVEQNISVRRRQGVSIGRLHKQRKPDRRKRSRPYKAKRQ
Procedure, shortened: as §1

[4] = target: EIF3F (UniProt O00303)
Procedure, shortened: as §1

[5] = target: EIF3H (UniProt O15372)
Procedure, shortened: as §1

[6] = target: T3, FAM105A (UniProt Q9NUU6)
T3 sequence (whole entry): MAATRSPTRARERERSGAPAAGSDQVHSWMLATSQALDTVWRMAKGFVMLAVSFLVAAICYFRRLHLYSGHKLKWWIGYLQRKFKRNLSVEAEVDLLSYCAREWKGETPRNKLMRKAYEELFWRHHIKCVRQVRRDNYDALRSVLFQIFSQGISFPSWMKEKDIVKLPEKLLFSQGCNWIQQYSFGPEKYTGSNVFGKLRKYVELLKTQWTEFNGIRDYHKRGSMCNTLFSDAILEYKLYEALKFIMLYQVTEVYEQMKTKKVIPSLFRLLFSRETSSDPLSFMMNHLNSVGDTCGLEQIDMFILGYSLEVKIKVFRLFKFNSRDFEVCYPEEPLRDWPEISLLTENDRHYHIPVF
Procedure, shortened: as §1

[7] = target: OTUB1 (UniProt Q96FW1)
Procedure, shortened: as §1

[8] = target: T4, OTUD4 (UniProt Q01804)
T4 sequence (whole entry): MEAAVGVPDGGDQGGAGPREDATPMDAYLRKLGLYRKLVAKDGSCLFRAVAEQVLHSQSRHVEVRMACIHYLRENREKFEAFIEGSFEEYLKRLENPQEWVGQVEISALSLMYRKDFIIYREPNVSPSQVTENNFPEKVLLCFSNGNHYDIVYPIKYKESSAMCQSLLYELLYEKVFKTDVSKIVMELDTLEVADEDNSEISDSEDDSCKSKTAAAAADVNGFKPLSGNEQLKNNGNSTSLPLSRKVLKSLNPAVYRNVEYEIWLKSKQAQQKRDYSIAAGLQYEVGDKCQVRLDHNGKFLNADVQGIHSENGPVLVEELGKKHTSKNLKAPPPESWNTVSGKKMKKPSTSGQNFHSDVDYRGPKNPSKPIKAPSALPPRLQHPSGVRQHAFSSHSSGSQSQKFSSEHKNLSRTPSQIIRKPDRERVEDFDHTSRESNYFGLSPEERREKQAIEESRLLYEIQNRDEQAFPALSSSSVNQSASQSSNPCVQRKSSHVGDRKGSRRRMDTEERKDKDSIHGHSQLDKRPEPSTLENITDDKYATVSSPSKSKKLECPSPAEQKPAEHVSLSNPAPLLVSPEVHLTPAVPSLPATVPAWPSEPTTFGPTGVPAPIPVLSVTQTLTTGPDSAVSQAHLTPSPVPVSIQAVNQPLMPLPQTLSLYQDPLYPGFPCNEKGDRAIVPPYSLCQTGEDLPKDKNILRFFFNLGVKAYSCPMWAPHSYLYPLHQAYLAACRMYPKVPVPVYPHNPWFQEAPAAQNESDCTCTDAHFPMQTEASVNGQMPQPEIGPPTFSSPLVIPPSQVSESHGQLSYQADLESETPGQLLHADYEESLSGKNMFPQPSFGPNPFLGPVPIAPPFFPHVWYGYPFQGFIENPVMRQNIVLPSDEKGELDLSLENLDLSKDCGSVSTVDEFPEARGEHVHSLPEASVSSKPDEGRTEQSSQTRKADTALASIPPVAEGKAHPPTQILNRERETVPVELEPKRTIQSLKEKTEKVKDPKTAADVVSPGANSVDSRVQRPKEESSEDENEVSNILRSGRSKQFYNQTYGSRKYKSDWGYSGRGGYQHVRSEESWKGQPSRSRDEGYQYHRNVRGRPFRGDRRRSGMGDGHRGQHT
Procedure, shortened: as §1

[9] = target: T5, OTUD5 (UniProt Q96G74)
T5 sequence (whole entry): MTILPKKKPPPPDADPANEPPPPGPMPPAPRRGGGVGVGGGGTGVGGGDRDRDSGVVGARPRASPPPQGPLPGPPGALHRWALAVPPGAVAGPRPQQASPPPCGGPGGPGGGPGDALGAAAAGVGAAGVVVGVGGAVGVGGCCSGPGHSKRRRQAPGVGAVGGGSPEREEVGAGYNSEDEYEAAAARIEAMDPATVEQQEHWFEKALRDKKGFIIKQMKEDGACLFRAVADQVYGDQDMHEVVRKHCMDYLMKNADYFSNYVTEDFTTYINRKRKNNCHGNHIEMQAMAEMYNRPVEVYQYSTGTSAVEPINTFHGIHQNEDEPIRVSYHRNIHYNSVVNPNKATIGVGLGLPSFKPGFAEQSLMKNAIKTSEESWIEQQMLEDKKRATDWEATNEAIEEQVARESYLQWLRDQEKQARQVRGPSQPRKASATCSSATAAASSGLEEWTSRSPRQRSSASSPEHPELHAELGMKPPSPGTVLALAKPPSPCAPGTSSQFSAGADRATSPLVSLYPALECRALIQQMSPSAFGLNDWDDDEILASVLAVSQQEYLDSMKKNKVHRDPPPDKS
Procedure, shortened: as §1

Measured: log2 ratio of Biotin-Ahx-Ub-VS probe labelling

Chain of EIF3F (O00303 whole entry): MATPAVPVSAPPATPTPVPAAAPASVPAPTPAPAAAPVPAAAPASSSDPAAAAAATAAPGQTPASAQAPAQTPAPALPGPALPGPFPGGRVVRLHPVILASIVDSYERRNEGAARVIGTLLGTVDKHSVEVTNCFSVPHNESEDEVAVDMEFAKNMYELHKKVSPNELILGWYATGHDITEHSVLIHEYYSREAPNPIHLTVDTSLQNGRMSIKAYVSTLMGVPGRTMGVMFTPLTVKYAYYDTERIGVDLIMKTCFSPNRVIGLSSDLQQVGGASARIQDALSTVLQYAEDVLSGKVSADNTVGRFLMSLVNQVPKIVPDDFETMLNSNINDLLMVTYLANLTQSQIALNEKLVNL
Chain of ATXN3 (P54252 whole entry): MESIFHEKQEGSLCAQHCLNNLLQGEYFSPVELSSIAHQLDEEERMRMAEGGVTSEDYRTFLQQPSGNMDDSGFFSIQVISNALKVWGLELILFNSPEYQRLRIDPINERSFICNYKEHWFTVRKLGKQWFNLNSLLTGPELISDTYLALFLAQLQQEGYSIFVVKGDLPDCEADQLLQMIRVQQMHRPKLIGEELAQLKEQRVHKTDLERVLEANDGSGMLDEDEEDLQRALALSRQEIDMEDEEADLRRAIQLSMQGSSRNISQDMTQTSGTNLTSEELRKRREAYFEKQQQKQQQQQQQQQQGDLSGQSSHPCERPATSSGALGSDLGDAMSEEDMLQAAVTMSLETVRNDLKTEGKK
Chain of EIF3H (O15372 whole entry): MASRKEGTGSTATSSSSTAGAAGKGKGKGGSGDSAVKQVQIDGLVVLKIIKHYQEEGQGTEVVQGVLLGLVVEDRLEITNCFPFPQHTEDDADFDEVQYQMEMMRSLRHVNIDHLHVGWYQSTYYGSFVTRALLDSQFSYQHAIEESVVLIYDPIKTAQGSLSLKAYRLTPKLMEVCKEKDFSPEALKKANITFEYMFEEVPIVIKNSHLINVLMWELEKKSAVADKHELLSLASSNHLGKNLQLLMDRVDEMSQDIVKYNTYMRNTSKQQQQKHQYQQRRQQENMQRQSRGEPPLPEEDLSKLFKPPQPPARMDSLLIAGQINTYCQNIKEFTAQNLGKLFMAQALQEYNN
Chain of OTUB1 (Q96FW1 whole entry): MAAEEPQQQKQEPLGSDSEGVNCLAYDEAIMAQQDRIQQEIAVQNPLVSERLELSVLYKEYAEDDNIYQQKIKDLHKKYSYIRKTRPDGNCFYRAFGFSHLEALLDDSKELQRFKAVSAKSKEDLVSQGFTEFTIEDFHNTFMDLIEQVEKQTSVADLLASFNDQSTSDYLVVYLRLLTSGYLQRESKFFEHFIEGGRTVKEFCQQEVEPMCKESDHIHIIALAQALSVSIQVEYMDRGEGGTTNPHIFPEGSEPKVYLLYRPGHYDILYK

O=C(CCl)N1CCN(c2nc3ccccc3o2)CC1
active: [2] -1.05 | [3] -1.05
inactive: [1] 0.254 | [4] -0.704 | [5] -0.664 | [6] 0.0333 | [7] 0.0507 | [8] -0.141 | [9] -0.83

From the supplement of paper PMC11732987, “Enantioselective OTUD7B fragment discovery through chemoproteomics screening and high-throughput optimisation” (Communications Chemistry, 2025)
